# Active and inactive are the calls of the source. Calls come from the whole dose curve; as a rule, active = well fitted curve in the direction sought with a large enough effect; inactive = no such curve, though single readings can be large or run the other way.
# Molecular target: Pyruvate kinase PKM (Homo sapiens) (UniProt P14618)
# Experiment: Confirmation Concentration-Response Assay for Activators of Human Muscle isoform 1 Pyruvate Kinase
# Details: purified hPK-M1, Kinase-Glo ATP luminescence, 1 h; series mostly up to 57.5 µM; activity change, positive = activation: at the top concentration
# Source text: Confirmatory assay NIH Chemical Genomics Center [NCGC] Matthew G. Vander Heiden, M.D., Ph.D. [Harvard Medical School, 77 Avenue Louis Pasteur, Boston, MA 02115] NCGC Assay Overview: Human pyruvate kinase […] (hPK-M1) enzyme was supplied as a highly purified (>95% pure) preparation from Harvard Medical School and assayed for its ability to generate ATP from ADP using phosphoenolpyruvate (PEP) as a substrate. ATP generation was detected in a coupled reaction by luciferase-mediated luminescence, an ATP-dependent process. Pyruvate kinase substrates, PEP and ADP, were present in the assay at Km and approximately 10-fold below Km respectively. The enzyme was assayed at an intermediate level of activity to screen for both inhibitors and activators.
# NCGC Assay Protocol Summary for M1-isoform: Three uL of substrate mix (at r.t.) in assay buffer (50 mM Imidazole pH7.2, 50 mM KCl, 7 mM MgCl2, 0.01% Tween 20, 0.05% BSA) was dispensed into white solid bottom 1,536 well microtiter plates so that the final concentrations of substrates in the assay were 0.1 mM ADP and 0.5 mM PEP. 23 nL of compound were delivered by a pin tool and 1 uL of enzyme mix (final concentration of 1 nM) in assay buffer (4 degree Celsius) was added. Plates were incubated at room temperature for 1 hour. Two uL of detection mix (Kinase-Glo, Promega; at 4 degree Celsius protected from light) was added and luminescence read by a ViewLux (Perkin Elmer) at 1 second exposure/plate. Data were normalized to the uninhibited (row 31). Additionally, a no enzyme and 5-fold enzyme control was dispensed in row 32, split equally between the two conditions.
# Chain of Pyruvate kinase PKM (Homo sapiens) (P14618 whole entry, looked up, canonical isoform): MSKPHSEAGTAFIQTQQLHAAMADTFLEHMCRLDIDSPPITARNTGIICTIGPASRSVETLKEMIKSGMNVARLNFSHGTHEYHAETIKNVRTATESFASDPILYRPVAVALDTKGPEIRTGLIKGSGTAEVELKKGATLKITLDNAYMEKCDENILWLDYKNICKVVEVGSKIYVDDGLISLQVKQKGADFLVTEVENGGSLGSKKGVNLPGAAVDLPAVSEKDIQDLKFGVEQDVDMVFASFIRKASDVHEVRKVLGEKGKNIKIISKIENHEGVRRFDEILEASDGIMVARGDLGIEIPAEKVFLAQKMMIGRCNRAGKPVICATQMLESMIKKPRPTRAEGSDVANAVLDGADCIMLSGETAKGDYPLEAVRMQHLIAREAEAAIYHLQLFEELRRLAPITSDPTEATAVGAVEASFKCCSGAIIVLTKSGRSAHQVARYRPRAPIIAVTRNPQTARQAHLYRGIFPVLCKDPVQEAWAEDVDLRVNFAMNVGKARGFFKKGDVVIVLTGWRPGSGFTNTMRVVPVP
SMILES,"activity change, positive = activation",outcome
N#Cc1ccc(S(=O)(=O)N2CCN(S(=O)(=O)c3ccc4c(c3)OCCO4)CC2)cc1,9.21% (inactive),
Cc1cc2c(s1)c1cnn(Cc3cccc(F)c3)c(=O)c1n2C,1.98% (inactive),
CCCc1cc(F)c(S(=O)(=O)N2CCN(S(=O)(=O)c3ccc4c(c3)OCCO4)CC2)cc1F,1.33% (inactive),
Cn1c2cc(C=O)sc2c2cnn(Cc3ccccc3F)c(=O)c21,-1.04% (inactive),
O=C(CN1C(=O)N/C(=C\c2cccn2-c2cccc(C(=O)O)c2)C1=O)Nc1ccccc1F,0.345% (inactive),
Cc1cc2c(s1)c1cnn(Cc3ccc(C(C)C)cc3)c(=O)c1n2C,1.66% (inactive),
Cc1cc2c(s1)c1cnn(Cc3ccc(C(F)(F)F)cc3)c(=O)c1n2C,0.64% (inactive),
Cn1c2cc(CO)sc2c2cnn(Cc3ccccc3F)c(=O)c21,-7.43% (inactive),
O=S(=O)(c1cccc(C(F)(F)F)c1)N1CCN(S(=O)(=O)c2ccc3c(c2)OCCO3)CC1,-1.31% (inactive),
O=C1CN(S(=O)(=O)c2ccc3c(c2)OCCO3)CCN1S(=O)(=O)c1c(F)cccc1F,6.84% (inactive),
O=S(=O)(NC1CCC(NS(=O)(=O)c2c(F)cccc2F)CC1)c1ccc2c(c1)OCCO2 (centres undefined),,inactive
Cn1c2cc([N+](=O)[O-])sc2c2cnn(Cc3ccccc3F)c(=O)c21,6.32% (inactive),
Cc1cc2c(s1)c1cnn(-c3ccccc3)c(=O)c1n2C,-6.33% (inactive),
Cn1c2cc(C#N)sc2c2cnn(Cc3ccccc3F)c(=O)c21,,inactive
O=C(c1ccc2c(c1)OCCO2)N1CCN(S(=O)(=O)c2c(F)cccc2F)CC1,11% (inactive),
CCc1cc2c(s1)c1cnn(Cc3ccccc3F)c(=O)c1n2C,2.72% (inactive),
COc1cccc(S(=O)(=O)N2CCN(S(=O)(=O)c3ccc4c(c3)OCCO4)CC2)c1,6.37% (inactive),
O=S(=O)(NCC1CN(S(=O)(=O)c2c(F)cccc2F)C1)c1ccc2c(c1)OCCO2,-4.42% (inactive),
O=S(=O)(NCCCCCCNS(=O)(=O)c1c(F)cccc1F)c1ccc2c(c1)OCCO2,4.36% (inactive),

# Source: PubChem BioAssay AID1780 (National Center for Advancing Translational Sciences (NCATS), 2009)
